SMILES strings stand for the structures. The whole screen tested about 4,100 compounds, of which about 1,600 (39%) were called active. Roughly 25% stayed inconclusive and do not appear here. Calls follow the shape of the dose curve; as a rule, active = well fitted inhibition curve with a large enough effect; inconclusive = small, poorly fitted or top-dose-only effect; inactive = no such curve, though single readings can be large or run the other way. Some of the results follow.
Potency is read from the fitted curve at half-maximal effect.

A short description of the assay: qHTS Validation assay for Inhibitors of Plasmodium falciparum Dd2 growth in vitro. Also: nearly all actives have a fitted effect of over 70% in size. Particulars: P. falciparum Dd2 in RBCs, SYBR Green growth, 72 h; series mostly up to 28.7 µM. In outline: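 P. falciparum Dd2-infected red blood cells (2.5% hematocrit, 0.3% parasitemia) grown 72 h at 37 °C under 5% O2 with compounds in a titration, 29 uM to 0.5 nM final. Growth read as SYBR Green-1 fluorescence after ~16 h lysis; artesunate 300 nM as positive control.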
(Quantitative high-throughput screening tests each substance at several concentrations.)
`CCCC(=O)N=C1SC2CS(=O)(=O)CC2N1c1ccc(CC)cc1` (stereo not given): the Potency result was “inactive”.
For `NS(=O)(=O)c1ccc(CCNC(=O)c2ccc3nc(CCc4ccccc4)oc3c2)cc1`, the Potency entry is “inactive”.
Turning to `O=C(Nc1ccc(Cl)cc1)c1cc2c(-c3ccccc3)nn(-c3ccccc3)c2s1`, the Potency was 2.37 µM (active).
For the compound `O=c1[nH]c(N2CCOCC2)nc2c1CCN(Cc1cc(F)c(F)cc1F)CC2`, the Potency is 15 µM (active).
`CCOc1ccc(NC(=O)c2nnn3cc(C)[nH]c(=O)c23)cc1`: the Potency was 10.6 µM (active).
The value for `CN(C)C[C@@H]1CN(c2ccncn2)C[C@H]1NC(=O)c1cnco1` was “inactive”; that for `COc1ccccc1N1CCN(C(=O)CSc2nc(-c3ccc(C(C)C)cc3)no2)CC1` was 0.376 µM (active).
The value for `CN(C)S(=O)(=O)N1CCC(N2C(=O)C(OCC3CC3)C23CCCCC3)CC1` (stereo not given) was “inactive”; that for `Cc1ccc2nc(-c3ccccc3O)c(Nc3ccccc3C)n2c1` was 2.37 µM (active); that for `Cc1ccoc1C(=O)N1C[C@@H](COCC2CC2)[C@H](c2ccncc2)C1` was “inactive”.
The value for `CCC(=O)N1CCc2cc(Br)cc(S(=O)(=O)N3CCCCC3CC)c21` (stereo not given) was 1.06 µM (active); that for `O=C(Nc1ccc(Cl)cc1)c1nc2c(o1)CCN(Cc1ccc(F)cc1F)CC2` was “inactive”.
Consider `CC(C)CNC(=O)C(C)(C)Oc1nn(CC2CC2)c2ccc(CN3CCCC3)cc12`, for which the Potency was 19.3 µM (active).
As for `O=C(Nc1cccc(-c2nc3ccccc3[nH]2)c1)c1ccc(C(=O)Nc2cccc(-c3nc4ccccc4[nH]3)c2)cc1`, the Potency is 2.66 µM (active).
On to `Cc1ccc2oc(=O)n(CCOc3ccccc3C)c2c1`, for which the Potency is 4.73 µM (active).
The value for `CCc1ccc(CN(C(=O)c2cc3ccccc3oc2=O)C2CCS(=O)(=O)C2)cc1` (stereo not given) was “inactive”.
The value for `Cn1nc(C(F)(F)F)c(-c2cccc(C(F)(F)F)c2)c1NC(=O)Nc1ccc(F)cc1` was 2.37 µM (active); that for `COc1cccc(C(=O)N2CCc3nc(C4CC4)nc(-c4ccc(Cl)cc4)c3C2)c1` was “inactive”.
The value for `CCCNC(=O)Nc1ccc(OC2CCN(C(=O)CC)C2)nc1` (stereo not given) was “inactive”.
For `O=C(/C=C/c1ccccc1)Nc1cccc(C(=O)O)c1`, the Potency entry is “inactive”.
`CC(=O)C1=C(c2ccccc2)N(C(C)=O)n2c(nnc2C2CCCCC2)S1`: the Potency was 4.22 µM (active).
`Cc1ccc(C2Cn3nnc(-c4noc(-c5nn(C)c6ccccc56)n4)c3CO2)cc1` (stereo not given): the Potency result is “inactive”.
As for `CCOc1ccc(NC(=O)c2ccc3c(c2)N(C)C2CCCN2C3=O)cc1` (stereo not given), the Potency entry was “inactive”.
Consider `Cc1ccccc1C(=O)N1CCC2(CC1)N(c1ccccc1)C(=O)CS2(=O)=O`, for which the Potency result is “inactive”.
The value for `CCCOc1ccc(-c2nonc2NC(=O)c2cc(OC)c(OC)c(OC)c2)cc1OCCC` was 5.96 µM (active).
Regarding `CNC(=O)[C@@H]1C[C@H](n2cc(CN(C)C(=O)NCC3CCCCC3)nn2)CN1`, the Potency entry is “inactive”.
To `CC(C)(C)OC(=O)N1CCC(CNC(=O)c2ccc(F)cc2)CC1` belongs “inactive”; to `CCC(C)N(CCNC(=O)c1ccc2c(c1)NC(=O)c1ccccc1S2)C1CCCCC1` (stereo not given), 13.3 µM (active).
Regarding `O=S(=O)(c1ccc(F)cc1)N1CCN(C(=S)NCCc2ccccc2)CC1`, the Potency is 5.96 µM (active).
The value for `COc1ccc(C2c3[nH]c4ccccc4c3C[C@H]3C(=O)N(C4CCN(Cc5ccccc5)CC4)CC(=O)N23)c(OC)c1` (stereo not given in full) was 2.37 µM (active); that for `O=c1[nH]c(N2CCOCC2)nc2c1CCN(Cc1ccccc1C(F)(F)F)CC2` was 4.73 µM (active).
`CC1CCN(C(=O)CSc2nnc3c(n2)[nH]c2ccc(F)cc23)CC1`: the Potency result was “inactive”.
On to `CCOC(=O)c1sc(NC(=O)C2c3ccccc3Oc3ccccc32)c(C(=O)OCC)c1C`, for which the Potency was 2.66 µM (active).
`CCCCc1cc(=O)oc2cc(C)cc(OCC(=O)Nc3cccnc3)c12`: the Potency was 0.596 µM (active).
In the case of `CC(C)(C)OC(=O)N1CCC(c2c(C(=O)NCCN3CCc4ccccc4C3)cnn2-c2ccc(F)cc2F)CC1`, the Potency was 5.31 µM (active).
The value for `CNC(=O)c1ccsc1NC(=O)CCS(=O)(=O)c1ccccc1` was “inactive”.
The value for `CC(C)c1nc2c(c(-c3ccc(O)cc3)n1)CN(Cc1cccc(F)c1)CC2` was 9.44 µM (active); that for `O=C(NCc1nc(-c2ncccn2)no1)c1csc(-c2cccs2)n1` was “inactive”; that for `CCCCC(O)(c1ccc(CC)cc1)C(CN1CCOCC1)c1ccccc1` (stereo not given) was 4.73 µM (active).
To `CC(C)C(=O)OCC(=O)[C@@]12O[C@H](C3CCCCC3)O[C@@H]1C[C@H]1[C@@H]3CCC4=CC(=O)C=C[C@]4(C)[C@H]3[C@@H](O)C[C@@]12C` belongs 2.66 µM (active); to `COc1cc(OC)c(NC(=O)N2CCc3cc(S(=O)(=O)N4CCC(C)CC4)ccc32)cc1Cl`, “inactive”; to `CC1(C)N=C(N)N=C(N)N1c1ccc(OCCCOc2ccccc2)c(Cl)c1`, 2.99 µM (active).
For the compound `O=C(NCCc1c[nH]c2ccccc12)[C@@H]1C[C@H]2C(=O)NCCCCCCN(C(=O)c3ccco3)[C@H]2C1`, the Potency was 10.6 µM (active).
Regarding `O=C(CC[C@@H]1CNC(=O)[C@@H]2C[C@H](NC(=O)Nc3cccc(Cl)c3)CN12)NCc1cccnc1`, the Potency result was “inactive”.
With `Cc1ccc(CN2COc3cc(C)c4c(oc(=O)c5ccccc54)c3C2)cc1`, the Potency was 1.33 µM (active).
Regarding `O=c1[nH]c(C2CCN(S(=O)(=O)/C=C/c3ccccc3)CC2)nc2c1nnn2Cc1ccc(F)cc1`, the Potency is 13.3 µM (active).
For `Cc1nncn1C1CCN(S(=O)(=O)c2ccc(F)c(F)c2)CC1`, the Potency entry was “inactive”.
As to `CC(C)(C)OC(=O)N1CCC(c2c(C(=O)NCCN3CCC(Cc4ccccc4)CC3)cnn2-c2ccc(F)cc2)CC1`, the Potency was 5.31 µM (active).
For `CCCn1c(SCC(=O)Nc2cc(Cl)ccc2Cl)n[nH]c1=O`, the Potency was 5.31 µM (active).
With `COc1ccc(-c2nn(-c3ccc(F)cc3)c(OC(C)=O)c2-c2ccc(NC(C)=O)cc2)cc1OC`, the Potency is 15 µM (active).
Turning to `Cc1nn(-c2ccc(C(C)(C)C)cc2)c(C)c1[C@@H]1C=C[C@@H](NC(=O)c2ccco2)C1`, the Potency was 12.2 µM (active).
To `COC(=O)CC1Oc2ccc(Cl)cc2-n2cc(-c3ccc(F)cc3)nc21` (stereo not given) belongs 4.22 µM (active); to `Cc1cccn2c(=O)c3cc(C(=O)NC4CCCC4)c(=N)n(CCc4ccccc4)c3nc12`, 1.88 µM (active).
The value for `Cc1cc(C)c(/C=C/c2onc(C)c2S(=O)(=O)N2CCC(C(=O)Nc3ccc(Cl)c(C(F)(F)F)c3)CC2)c(C)c1` was 10.6 µM (active).
Consider `COc1cc(Cc2cnc(N)nc2N)cc(OC)c1OC`, for which the Potency entry was “inactive”.
The value for `CCN1CCN(c2cc(C)c3cc(NC(=O)/C=C/c4ccc(C)cc4)ccc3n2)CC1` was 4.22 µM (active); that for `Cc1noc(C)c1-c1cc2c(cc(-c3ccccc3)n2C)c(-c2cccnc2)n1` was 10.9 µM (active).
Consider `Cc1cccc(-c2cc3nc(C)c(C)c(NCCCn4ccnc4)n3n2)c1`, for which the Potency was 5.31 µM (active).
On to `COc1cc(NC2CCCCC2O)c2nc(-c3ccc(Cl)cc3)ccc2c1` (stereo not given), for which the Potency was 5.31 µM (active).
Consider `COc1ccc2cc1Nc1ccc(cc1)C[C@H](NCc1ccc3c(c1)CCO3)C(=O)N(C)[C@H](C(=O)NCCC(C)C)C2`, for which the Potency is 3.35 µM (active).
As for `COc1ccc(-c2oc3ccccc3c2C#Cc2cncn2C)cc1`, the Potency was 1.06 µM (active).
With `COc1cccc(NC(=O)c2cccc3c(=O)c4c([nH]c23)CCCC4)c1`, the Potency was 2.99 µM (active).
As for `Cc1nn2c(c1-c1ccccc1OCc1ccccc1)N(Cc1ccccc1)CCC2`, the Potency is 15.3 µM (active).
To `CN(C)C[C@@H]1CN(Cc2ccccc2)C[C@H]1NC(=O)c1ccncn1` belongs “inactive”.
As to `Cc1ccc(C)c(N2CCN(CCCNC(=O)c3cnn(-c4ccc(F)cc4)c3C3CCN(C(=O)OC(C)(C)C)CC3)CC2)c1`, the Potency is 2.66 µM (active).
The value for `O=C(CC1CCCN(c2cnn(CC3CC3)c(=O)c2)C1)N1CCN(c2ccccn2)CC1` (stereo not given) was “inactive”; that for `COc1ccc(C(=O)/C=C/Nc2cc(C)ccn2)cc1` was “inactive”.
To `Cc1cccc(CCNC(=O)CCS(=O)(=O)c2cc3c(cc2Cl)NC(=O)CO3)c1` belongs “inactive”; to `COCC(C)n1c(C)cc(C(=O)CSc2nnc(Nc3ccccc3F)s2)c1C` (stereo not given), 2.99 µM (active).
As for `COc1ccc(CNC(=O)CC[C@@H]2CNC(=O)[C@@H]3C[C@H](NCc4ccccc4)CN23)cc1`, the Potency result is “inactive”.
To `CCc1cccc(NC(=O)C(Cc2ccccc2)NS(=O)(=O)c2ccc3c(c2)oc(=O)n3C)c1` (stereo not given) belongs “inactive”; to `CC1CCCCN1CCCNC(=O)c1ccc2c(c1)sc1nc(-c3ccc(F)cc3)cn12` (stereo not given), 1.88 µM (active); to `Cc1ccc(Cl)cc1NC(=O)CCn1cnc2ccccc2c1=O`, “inactive”.
Regarding `CCCCN(C(=O)c1ccco1)c1nnc(-c2cc(OC)c(OC)c(OC)c2)s1`, the Potency was 2.99 µM (active).
To `CCCn1c(=N)c(C(=O)NC2CCCCC2)cc2c(=O)n3cc(C)ccc3nc21` belongs “inactive”.
To `Cc1cc(C)cc(N2C(N)=NC(N)=NC2c2cccc(Cl)c2)c1` (stereo not given) belongs “inactive”; to `O[C@]1(c2ccccc2)CCN(Cc2ccncc2)C[C@H]1N1CCCC1`, 9.44 µM (active).
To `CC(=O)N1CCCc2cc(S(=O)(=O)N3CCCC(C(=O)Nc4ccc(C)c(C)c4)C3)ccc21` (stereo not given) belongs “inactive”.
For `CC(C)(C)c1ccc(C(=O)Nc2ccc(-c3nc4cc(Cl)ccc4o3)cc2)cc1`, the Potency entry is “inactive”.
The value for `CCN(CC)C(=O)N1CCCCC1c1noc(COc2ccc(F)cc2)n1` (stereo not given) was “inactive”; that for `CCn1cc(CN2CC(Oc3ccc(-c4noc(-c5ccncc5)n4)cc3)C2)cn1` was 13.3 µM (active); that for `COc1ccc(-c2cc3c(=O)n(CCNC(=O)c4ccc(C)c(F)c4)ccn3n2)cc1` was “inactive”.
For `CN1CCC(NCCC(c2ccc(F)cc2)c2ccc(Cl)cc2)CC1` (stereo not given), the Potency was 4.22 µM (active).
As for `Cc1c(N/N=C(\C#N)C(=O)c2ccccc2)c(=O)n(-c2ccccc2)n1C`, the Potency was 6.68 µM (active).
As for `COc1cccc(OC)c1C(=O)Nc1cccc(-c2nc3cc(C)cc(C)c3o2)c1`, the Potency result was “inactive”.
For `OC(CNCc1cccc(Br)c1)c1ccccc1` (stereo not given), the Potency was 5.96 µM (active).
To `CC(=O)Nc1cccc(OCc2nnc(C(=O)N3CCC[C@@H]3C(c3ccccc3)c3ccccc3)n2-c2ccccc2)c1` belongs 10.6 µM (active); to `COc1ccc(-c2noc([C@@H]3CCCN3C(=O)CCCc3ccccc3)n2)cc1`, “inactive”; to `OC(CN1CCN(c2ccccn2)CC1)Cn1c2ccc(Cl)cc2c2cc(Cl)ccc21` (stereo not given), 2.99 µM (active).
For `Cc1ccc(NC(=O)N(Cc2ccc3c(c2)OCO3)Cc2cc3cc4c(cc3[nH]c2=O)OCCO4)cc1`, the Potency was 6.68 µM (active).
The value for `O=C(CCSc1nc(-c2ccco2)cc(C(F)(F)F)n1)Nc1cccc(O)c1` was “inactive”.
For `CCCCn1c2ccccc2c2nnc(SCC(=O)Nc3ccc(NC(C)=O)cc3)nc21`, the Potency result was “inactive”.
Take `Cc1cccc(NC(=O)Cn2nc3n(c2=O)CCCC3)c1C`: the Potency entry was “inactive”.
Turning to `CC(C)(C)CC(=O)Nc1ccc(S(=O)(=O)N2CCCC2)cc1`, the Potency result was “inactive”.
The value for `CCCCC(=O)Nc1nc(C)c(-c2csc(Nc3cc(OC)ccc3OC)n2)s1` was 9.44 µM (active).

These data come from PubChem BioAssay AID1347416 (National Center for Advancing Translational Sciences (NCATS), 2020).
